Measurements reported in paper PMC7862700, “An all-to-all approach to the identification of sequence-specific readers for epigenetic DNA modifications on cytosine”.

What follows are sequences tested against ELF4 (Homo sapiens, UniProt Q99607 1-663) (assay: DAPPL (digital affinity profiling via proximity ligation, sequencing); 10 mM Tris-HCl pH 7.5, 50 mM NaCl, 1 mM DTT, 4% glycerol, room temperature, 30 min; GST-TFs on glutathione beads, 16-mer random dsDNA library, 0.1% formaldehyde crosslink after washing; high values mean tight binding). Conditions: protein: recombinant; tags: N-terminal GST; dsDNA, one strand shown.
Sequence of ELF4 (Q99607 whole entry, the tested form may be a part): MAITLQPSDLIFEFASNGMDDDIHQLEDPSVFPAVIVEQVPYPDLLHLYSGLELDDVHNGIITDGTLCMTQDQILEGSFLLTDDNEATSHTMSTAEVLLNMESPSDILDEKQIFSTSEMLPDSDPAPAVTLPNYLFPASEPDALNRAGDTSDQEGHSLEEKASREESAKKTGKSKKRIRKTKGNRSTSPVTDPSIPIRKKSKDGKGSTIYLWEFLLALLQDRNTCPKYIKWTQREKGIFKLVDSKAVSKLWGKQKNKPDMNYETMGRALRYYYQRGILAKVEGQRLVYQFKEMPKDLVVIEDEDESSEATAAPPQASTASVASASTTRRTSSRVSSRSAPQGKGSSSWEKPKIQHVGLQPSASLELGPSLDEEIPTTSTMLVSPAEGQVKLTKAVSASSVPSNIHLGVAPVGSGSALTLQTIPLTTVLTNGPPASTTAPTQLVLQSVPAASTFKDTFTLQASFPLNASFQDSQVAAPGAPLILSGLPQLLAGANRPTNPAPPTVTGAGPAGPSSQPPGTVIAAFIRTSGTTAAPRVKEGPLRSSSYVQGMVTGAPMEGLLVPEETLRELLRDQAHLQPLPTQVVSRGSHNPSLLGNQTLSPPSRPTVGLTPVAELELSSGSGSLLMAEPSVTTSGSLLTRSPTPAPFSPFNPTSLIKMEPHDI
In short: (§1)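 Binding signal is defined as a hexamer's read frequency for one factor over its frequency for the tag-only sample. To obtain reads, GST-fused human transcription factors were expressed in yeast, captured on glutathione beads, barcoded with DNA and pooled with that sample. Pools met 200 nmole of a 16-mer random double-stranded DNA library in Tris/NaCl/DTT/glycerol buffer for 30 min at room temperature before washing, 0.1% formaldehyde crosslinking, proximity ligation (BsaI/T4 ligase, 1 h, 37 °C), PCR and Illumina NextSeq500 sequencing.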
With TCAGCC the binding signal was 1.11 fold enrichment (6-mer frequency, TF over GST control).
For CAAAGT, the binding signal was 1.03 fold enrichment (6-mer frequency, TF over GST control).
GATACA was tested, and the binding signal was 1.08 fold enrichment (6-mer frequency, TF over GST control).
CAAGCT was tested, and the binding signal was 1.02 fold enrichment (6-mer frequency, TF over GST control).
In the case of CGCGGC, the binding signal is reported as 1.15 fold enrichment (6-mer frequency, TF over GST control).
TGTGAT was tested, and the binding signal was 1.05 fold enrichment (6-mer frequency, TF over GST control).
With TGGCCA the binding signal was 1.13 fold enrichment (6-mer frequency, TF over GST control).
CCACAG was tested, and the binding signal was 1.03 fold enrichment (6-mer frequency, TF over GST control).
In the case of CACACC, the binding signal is reported as 1.06 fold enrichment (6-mer frequency, TF over GST control).
In the case of TTGACG, the binding signal is reported as 1.15 fold enrichment (6-mer frequency, TF over GST control).
In the case of GACTGC, the binding signal is reported as 1.01 fold enrichment (6-mer frequency, TF over GST control).
For TGATTG, the binding signal was 1.02 fold enrichment (6-mer frequency, TF over GST control).
For TGTCAA, the binding signal was 1.08 fold enrichment (6-mer frequency, TF over GST control).
For ACCGTT, the binding signal was 1 fold enrichment (6-mer frequency, TF over GST control).
For CATGGC, the binding signal was 1.02 fold enrichment (6-mer frequency, TF over GST control).
AGTTTT was tested, and the binding signal was 1.04 fold enrichment (6-mer frequency, TF over GST control).
With GCCGCA the binding signal was 1.04 fold enrichment (6-mer frequency, TF over GST control).
CCATGG was tested, and the binding signal was 1.06 fold enrichment (6-mer frequency, TF over GST control).
In the case of ACTCGG, the binding signal is reported as 1.02 fold enrichment (6-mer frequency, TF over GST control).
With CGGCCC the binding signal was 1.03 fold enrichment (6-mer frequency, TF over GST control).
In the case of TGGCGT, the binding signal is reported as 1.01 fold enrichment (6-mer frequency, TF over GST control).
In the case of CGTACG, the binding signal is reported as 1.07 fold enrichment (6-mer frequency, TF over GST control).
For ATTGAG, the binding signal was 1.05 fold enrichment (6-mer frequency, TF over GST control).
CACCCA was tested, and the binding signal was 1.12 fold enrichment (6-mer frequency, TF over GST control).
With GACGAC the binding signal was 1.03 fold enrichment (6-mer frequency, TF over GST control).
For AATGTG, the binding signal was 1.03 fold enrichment (6-mer frequency, TF over GST control).

The sequences below were run against T1, ELK4 (Homo sapiens, UniProt P28324-2 1-405) in the same assay as above. Conditions: protein: recombinant; tags: N-terminal GST; dsDNA, one strand shown.
T1 sequence: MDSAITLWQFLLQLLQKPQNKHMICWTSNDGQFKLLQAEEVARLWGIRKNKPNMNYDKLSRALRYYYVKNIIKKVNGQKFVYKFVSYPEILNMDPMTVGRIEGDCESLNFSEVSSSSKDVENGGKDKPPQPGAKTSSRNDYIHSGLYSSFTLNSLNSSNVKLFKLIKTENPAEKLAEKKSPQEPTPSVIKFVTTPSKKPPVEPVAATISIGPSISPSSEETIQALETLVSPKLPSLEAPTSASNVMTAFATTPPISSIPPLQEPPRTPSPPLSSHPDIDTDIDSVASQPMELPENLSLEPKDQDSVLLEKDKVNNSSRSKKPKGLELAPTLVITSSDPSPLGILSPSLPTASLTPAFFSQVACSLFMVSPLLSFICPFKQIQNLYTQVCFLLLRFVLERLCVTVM
In short: as §1
For TCAGCC, the binding signal was 1.02 fold enrichment (6-mer frequency, TF over GST control).
CAAGCT was tested, and the binding signal was 1.13 fold enrichment (6-mer frequency, TF over GST control).
For CGCGGC, the binding signal was 1.12 fold enrichment (6-mer frequency, TF over GST control).
For TGTGAT, the binding signal was 1.07 fold enrichment (6-mer frequency, TF over GST control).
For GCCGTC, the binding signal was 1.1 fold enrichment (6-mer frequency, TF over GST control).
With TGGCCA the binding signal was 1.08 fold enrichment (6-mer frequency, TF over GST control).
CCACAG was tested, and the binding signal was 1.04 fold enrichment (6-mer frequency, TF over GST control).
In the case of ATGCGT, the binding signal is reported as 1.15 fold enrichment (6-mer frequency, TF over GST control).
With CTTGAG the binding signal was 1.05 fold enrichment (6-mer frequency, TF over GST control).
In the case of TTGACG, the binding signal is reported as 1.21 fold enrichment (6-mer frequency, TF over GST control).
With GACTGC the binding signal was 1.08 fold enrichment (6-mer frequency, TF over GST control).
For TGTCAA, the binding signal was 1.11 fold enrichment (6-mer frequency, TF over GST control).
In the case of ACTGTC, the binding signal is reported as 1 fold enrichment (6-mer frequency, TF over GST control).
For GTTTGT, the binding signal was 1.19 fold enrichment (6-mer frequency, TF over GST control).
In the case of GCCGCA, the binding signal is reported as 1.04 fold enrichment (6-mer frequency, TF over GST control).
For CACCCA, the binding signal was 1.04 fold enrichment (6-mer frequency, TF over GST control).
GTGGCA was tested, and the binding signal was 1.04 fold enrichment (6-mer frequency, TF over GST control).
GCAGCC was tested, and the binding signal was 1.11 fold enrichment (6-mer frequency, TF over GST control).
